Many of the other results were omitted from the sample, so hits are more common in it than they were.
FBPA Giardia inh – blocks Giardia fructose-bisphosphate aldolase activity; A8B2U2; purified Giardia FBPA; Potency, µM (doses to about 59.6 µM), without a hit: at the top dose activity, negative = inhibition, usual class: inhibitors; 0.71% of 290,000 active; note: potency is the fitted concentration of half-maximal effect; % is set by controls: 0 for no effect and ±100 for the full control effect; nearly all actives have a fitted effect of over 55% in size
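Giardia FBPA (40 nM reagent) was preincubated 10 min at RT with compound (up to 57.5 uM final), then substrate plus GAPDH/TPI/NAD/arsenate coupling system with diaphorase/resazurin was added; resorufin fluorescence (525/598 nm) was read after 20 min.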
LmPK inhibitor – LmPK (Leishmania mexicana) enzyme inhibition | Q27686 | purified LmPK, Kinase-Glo ATP luminescence, 1 h | Potency, µM (highest dose often 57.5 µM), without a hit: top-dose activity change, negative = inhibition, usual class: inhibitors | 0.37% of 290,000 active; note: potency is the fitted concentration of half-maximal effect; % is set by controls: 0 for no effect and ±100 for the full control effect
Target sequence (Q27686 whole entry, looked up): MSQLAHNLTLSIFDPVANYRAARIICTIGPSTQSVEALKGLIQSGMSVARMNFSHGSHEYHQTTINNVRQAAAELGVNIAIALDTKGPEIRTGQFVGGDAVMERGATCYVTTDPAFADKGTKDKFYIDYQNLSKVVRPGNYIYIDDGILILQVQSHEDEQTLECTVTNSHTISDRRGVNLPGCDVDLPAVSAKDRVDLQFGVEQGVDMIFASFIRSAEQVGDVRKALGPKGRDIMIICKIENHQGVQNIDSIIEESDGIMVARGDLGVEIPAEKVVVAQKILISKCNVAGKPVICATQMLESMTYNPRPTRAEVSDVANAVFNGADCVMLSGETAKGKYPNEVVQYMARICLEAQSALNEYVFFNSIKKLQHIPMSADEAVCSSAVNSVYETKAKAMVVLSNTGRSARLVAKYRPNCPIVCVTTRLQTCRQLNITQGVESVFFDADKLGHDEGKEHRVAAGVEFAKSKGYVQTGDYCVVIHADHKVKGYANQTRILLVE
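Purified LmPK (0.1 nM) converted ADP (0.1 mM) to ATP with PEP (0.5 mM) in imidazole buffer pH 7.2 with KCl and MgCl2, 1 h at room temperature. ATP was read by Kinase-Glo luminescence; data normalized to uninhibited and no-enzyme controls.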
RE007 growth inh – less growth of the S. pombe RE007 Vpr strain; S. pombe RE007 Vpr strain, BacTiter-Glo ATP luminescence, 24 h; Potency, µM (series often up to 92.2 µM), for inactives: at the highest dose activity change, negative = less growth, hits mostly inhibitors; 0.21% of 360,000 active; active = well fitted falling curve with a large enough effect; inconclusive = small, poorly fitted or top-dose-only effect; inactive = no such curve, though single readings can be large or run the other way; note: potency is the fitted concentration of half-maximal effect; % is set by controls: 0 for no effect and ±100 for the full control effect; nearly all actives have a fitted effect of over 50% in size
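Fission yeast RE007 carrying one integrated HIV-1 vpr copy, seeded at OD 0.01 in PMG+AL medium with 23 nL pinned compound. Grown 24 h at 30 degrees; viability read by BacTiter-Glo luminescence after 5 min.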
Tb PYK inh – T. brucei pyruvate kinase inhibition; Q57TT1; TbPYK enzyme, Kinase-Glo Plus ATP luminescence, 45 min; Potency, µM (doses to about 76.8 µM), for inactives: top-dose activity, negative = inhibition, hits mostly inhibitors; 0.12% of 410,000 active; note: potency is the fitted concentration of half-maximal effect; % is set by controls: 0 for no effect and ±100 for the full control effect; nearly all actives have a fitted effect of over 50% in size
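Readout: single end-point luminescence (Kinase-Glo Plus, 10 min). Reaction conditions were TbPYK/substrate plus 130 uM ADP, 45 min at RT, pH 7.2 TEA buffer. No-enzyme wells served as controls, and data were normalized before concentration-response fitting.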
CHX counter – counter-screen for Shiga toxin inhibitors: cycloheximide protein synthesis inhibition. cell reporter, cycloheximide protein synthesis inhibition counterscreen. max response, %. 12% of 300,000 active. AID 2314; in the data active = max response mostly above about 13%, no sharp cut-off; inactive = mostly below about 14%; note: read at 38.3 µM for the half of the compounds with a filed dose; 0% is about no effect
Shiga inhibitor – blocks Shiga toxin action in Vero cells. Vero cells, Shiga toxin protein synthesis inhibition reporter. AID 2315. inhibition, % at 38.7 µM. 9.2% of 290,000 active; in the data active = inhibition mostly above about 28%, no sharp cut-off; inactive = mostly below about 43%; note: 0% is about no effect
* hit, by the source's call; u = inconclusive; x = no result given; [ ] = remark or other dose. Unless noted, calls come from the whole dose curve; as a rule, active = well fitted curve in the direction sought with a large enough effect; inconclusive = small, poorly fitted or top-dose-only effect, or another doubt; inactive = no such curve, though single readings can be large; an effect the other way counts as inactive or inconclusive.

SMILES | FBPA Giardia inh | LmPK inhibitor | RE007 growth inh | Tb PYK inh | CHX counter | Shiga inhibitor
CCOC(=O)c1ccc(NC(=O)Cc2ccc(-n3c(CC)nc4cccnc43)cc2)cc1 | x | x | x | -14%[15.4 µM] | x | x
COc1ccc(N=Nc2cc(OC)c(N)cc2OC)cc1 | x | x | -26% | -13% | x | x
COc1ccc(-n2c(C)nn(CCOc3ccccc3)c2=O)cc1 | 3% | -1% | -6% | -3% | 28* | 58*
O=C(NCc1ccccc1Cl)c1ccc2c(c1)OCO2 | x | -4% | 3% | -5% | 18* | 32*
COc1ccc(CNC(=O)CSCc2ccccc2Cl)cc1 | -3% | 1% | 0% | -6% | 62* | 66*
CCOC(=O)C1(C#N)Cc2ccccc2C1 | x | x | -6% | 7% | x | x
C=CCCCCCCCCC(=O)OC | x | x | x | -6% | x | x
Cc1ccc(SCc2ccc(C(=O)N3CCCCC3)cc2)cc1 | 1% | -2% | -4% | 6% | 28* | 59*
O=C(O)c1ccc(NS(=O)(=O)c2cccc(C(=O)Nc3ccccc3[N+](=O)[O-])c2)cc1 | 2% | 1% | -4% | -5% | 6 | -4
CC(=O)c1ccc(N2CCN(C(=O)Nc3ccc(Cl)cc3)CC2)cc1 | -3% | -8%[11.5 µM] | 1% | -1% | 3 | -6
CN(C)c1ccc(N/C=C/C(=O)c2ccccc2)cc1 | u | 5.6µM* | -14% | u | 28* | 78*
O=C(CSC1=Nc2ccccc2N=C(c2ccc(F)cc2)C1)NCc1ccccc1 | x | x | x | 6% | x | x
O=C(N/N=C/c1cccnc1)c1ccco1 | 4% | -9% | -16% | 0% | 26* | 66*
O=C(c1cc(COc2ccc(-n3cncn3)cc2)on1)N1CCCC1 | x | x | 0% | -5% | x | x
Cc1cc(C)cc(C(=O)N2CC(=O)Nc3ccc(C)cc3C2c2ccccc2)c1 (stereo not drawn) | x | x | x | -5% | x | x
O=C(CCn1c(=O)oc2ccccc21)N1CCC2(CC1)OCCO2 | 0% | 6% | 0% | 16µM* | 14* | 19
O=C(Nc1ccccc1)Nc1cc(Cl)cc(Cl)c1 | 0% | 0% | -13% | 2% | 25 | 39
CCOC(=O)[C@@H](N)CS | x | x | x | 5% | x | x
O=C(NC(=S)NCC1CCCO1)c1ccc(Cl)cc1Cl (stereo not drawn) | 1% | -3% | -7% | -2% | 16* | 56*
O=C(NCc1ccco1)/C(=C/c1cccc(C(F)(F)F)c1)c1nc2ccccc2[nH]1 | -13% | -1% | -9% | -9% | 18* | -1
C/C(=N/OC(=O)c1ccc(C)cc1)c1ccc(N2C(=O)C3CCCCC3C2=O)cc1 (stereo not drawn) | -3% | 4% | 3% | -12% | 1 | -14
Cc1ccccc1Cn1c(CN2CCC(C(=O)NCCN(C)C)CC2)cc2ccccc21 | x | x | x | 0% | x | x
C=C1C(c2ccc(C)cc2)=CCc2cc(C)cc(C)c21 | 2% | x | x | x | 39* | 53*
OC[C@H](S)CS | x | x | x | -1% | x | x
N/C(=N\OC(=O)c1ccccc1Cl)c1ccccc1 | -2% | 14µM* | -21% | -17% | 35* | 70*
SMILES | FBPA Giardia inh | LmPK inhibitor | RE007 growth inh | Tb PYK inh | CHX counter | Shiga inhibitor
Cc1nnc(-c2ccc(Oc3ccc(Cl)cc3)c([N+](=O)[O-])c2)o1 | -1% | 4% | -5% | -15% | -3 | -9
O=C(CSc1nnc(-c2ccccn2)o1)Nc1ccc(F)cc1 | x | -6% | 1% | 11% | 10 | 24*
COc1cc(/C=N/NC(=O)c2cccnc2)ccc1OC(=O)c1ccco1 | 1% | -5% | -9% | -31% | -1 | 13
Cc1nn(-c2ccccc2)c(Cl)c1C(=O)NCC(=O)O | 11% | 4% | 1% | 4% | -1 | -23
CC(=O)Nc1ccc(C(=O)OCC(=O)/C(C#N)=C(\C)N)cc1 | -1% | 12% | 3% | 1% | 25* | 16
COc1ccc2oc(=O)c(C(=O)N3CCN(c4ccccc4C)CC3)cc2c1 | -8% | 4% | 9% | -8% | 66* | 132*
COc1ccc(/C=C/C(=O)Oc2cc(O)cc(O)c2)cc1 | 0% | 1% | 0% | 2% | 21* | 35*
Cn1c(=O)[nH]c(=O)c2c1nc(N1CCOCC1)n2CCCSc1ncccn1 | 0% | 0% | -6% | 1% | 11* | -4
O=C(Cc1cccs1)N=Nc1c(O)[nH]c2ccc(Br)cc12 | 6% | -1% | 16% | 2% | -2 | -4
CCCCOc1ccc(C(=O)N(Cc2ccc(N(C)C)cc2)Cc2ccco2)cc1 | x | x | x | -3% | x | x
COc1ccc(-c2ccc(=O)n(Cc3ccccc3)n2)cc1 | 10% | 0% | -5% | -1% | 21* | 28*
O=C(CN1CCCCCC1)Nc1ccccc1C(=O)Nc1ccccc1 | x | x | -10% | u | x | x
Cc1ccc(NC(=O)Nc2nnc(SCC(=O)N(C(C)C)C(C)C)s2)cc1 | x | x | x | 0% | x | x
COc1ccc(NC(=O)NCc2ccc3c(c2)OCO3)cc1 | 4% | 3% | 13% | 4% | 2 | 7
N#Cc1ccccc1Cn1c(SCC(=O)NCc2ccccc2)nc2ccccc21 | x | x | x | 0% | x | x
CCN(CC)C(=O)C1CCCN(C(=O)c2cc(COc3cccc(OC)c3)on2)C1 (stereo not drawn) | x | -7% | -13% | -8% | -1 | -13
COc1ccc(C(CC(=O)NCc2ccccc2Cl)N2Cc3ccccc3C2=O)cc1OC (stereo not drawn) | x | x | x | -1% | x | x
CC(C)[C@H](NC(=O)[C@@H]1Cc2ccccc2CN1)C(=O)Nc1ccc2c(c1)OCCO2 | x | -1% | -6% | 6% | 28* | 83*
Cc1nc2cc(NC(=O)c3ccc(Br)s3)ccc2s1 | x | -9% | -17% | 5% | 63* | 117*
O=C(CCN1CCCC1=O)NC1CCCc2c1cnn2-c1ccc(F)cc1F (stereo not drawn) | -2% | -5% | 7% | -8% | 15* | 37
O=C(C1CCC(Cn2c(=O)c3sccc3n(Cc3cccc(F)c3)c2=O)CC1)N1CCCCC1 (stereo not drawn) | x | x | x | 4% | x | x
O=C(N/N=C/c1cccnc1)c1ccc2ccccc2c1O | x | -2% | -25% | -8% | 20* | 38*
COc1ccc(C2=NN(CC(=O)NCCc3ccccc3)C(=O)CC2)cc1 | x | x | x | -3% | x | x
COc1ccccc1-c1nnc(NC(=O)C(C)C)s1 | 0% | 0% | -14% | -4% | 17 | -1
O=C(NC(=S)Nc1nc2ccccc2s1)c1cccs1 | u | -5% | 6% | 0% | 82* | 74*
C=CCn1cnc2c(nnn2-c2ccc(OC)c(OC)c2)c1=O | 3% | -1% | 12% | -3% | -1 | -5

Screening results from PubChem.
